Results with a measured potency or affinity are listed apart. Active and inactive are the calls of the source.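 How the source made its calls: active means every repeat run showing a signal drop whose fitted half-maximal concentration is at most twice the top tested concentration; inconclusive means repeat runs disagree, or flat partial drop, or poor fit; inactive means the rest.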

This experiment is described as follows: HEK293T cytotoxicity, dose response, cytotoxicity control for miR-122 modulator project, cell-based, activator set, cherry-pick (AID 720690). Conditions: HEK293T viability, CellTiter-Glo luminescence, 48 h; series mostly up to 26 µM.
Take `CC(C)N(C[C@H]1[C@H](c2ccccc2)[C@@H](CO)N1S(C)(=O)=O)C(=O)CN(C)C`: the molecule was classed as inactive. In the case of `CN(C)CCCNC(=O)C[C@H]1CC[C@H]2[C@H](COc3ccc(NC(=O)c4cccc(F)c4)cc3C(=O)N2C)O1` it was “inactive”; in that of `CCCNC(=O)N1[C@H](CNC(=O)c2ccc(F)cc2)[C@H](c2ccccc2)[C@@H]1CO`, “inactive”; in that of `CCCCCn1c(=O)[nH]c2cc(C(=O)NCCN3C(C)CCCC3C)ccc2c1=O` (centres undefined), “inactive”.

(Values after PubChem BioAssay AID720690 (Broad Institute, 2013).)
